Source: PubChem BioAssay
Several values for one entry are separate records, joined by “and”; a condition that tells them apart may be missing. Equal values may be shown once. Activity calls are given as the source filed them.

Key:
[1] = binders of probe aFSTL3 on microarray, primary screen, stem cell growth factor project, biochemical, small-molecule microarray, fluorescence 635/667 (AID 1064); conditions: higher = more signal;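 note: measures binding of the biotinylated anti-FSTL3 antibody to printed compounds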
[2] = binders from COS7 lysate, DM2A8 probe, primary screen, torsin A project, cell lysate, small-molecule microarray, fluorescence 635/667 (AID 1065); conditions: higher = more signal, COS7 lysate expressing mutant human TOR1A
[3] = binders of probe aFGF2 on microarray, primary screen, stem cell growth factor project, biochemical, small-molecule microarray, fluorescence 635/667 (AID 1067); conditions: higher = more signal;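 note: measures binding of biotinylated aFGF2 protein to printed compounds on slides; z-score merges feature fluorescence and signal-to-noise across triplicate slides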
[4] = binders of probe aFGF10 on microarray, primary screen, stem cell growth factor project, biochemical, small-molecule microarray, fluorescence 635/667 (AID 1071); conditions: higher = more signal;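 note: score merges 667 nm spot intensity and signal to noise from triplicate slides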
[5] = biological target: Neurogenic locus notch homolog protein 2 (Homo sapiens) (UniProt Q04721); experiment: Notch2 binders on small-molecule microarrays, primary screen, biochemical, small-molecule microarray, 635 nm fluorescence, stem cell growth factors (AID 1073); conditions: Notch2 binding, higher = more signal
[6] = biological target: Pro-neuregulin-1, membrane-bound isoform (Homo sapiens) (UniProt Q02297); experiment: NRG1 binders on small-molecule microarrays, primary screen, psychiatric disease protein project, biochemical, small-molecule microarray, fluorescence 635/667 (AID 1075); conditions: NRG1 binding, 635 nm fluorescence, higher = more signal;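 note: score combines 667 nm spot fluorescence with signal to noise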
[7] = system: Neuregulin-1 EGF-like domain; experiment: binders of neuregulin-1 EGF-like domain, primary screen, biochemical, small-molecule microarray, 635 nm fluorescence (AID 1081); conditions: small-molecule microarray binding, higher = more signal;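 note: binding of the protein to compounds printed on small-molecule microarray slides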
[8] = FRG1 promoter luciferase signal modulators, primary screen, FRG1 inhibition for FSHD, cell-based, C2C12 myotubes, firefly/Renilla luciferase, luminescence (AID 1084); conditions: higher = more signal, called active from +8 up or from −8 down
[9] = binders of probe aFST on microarray, primary screen, stem cell growth factor project, biochemical, small-molecule microarray, fluorescence 635/667 (AID 1086); conditions: higher = more signal;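 note: score merges 667 nm fluorescence with signal-to-noise of each printed compound spot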
[10] = binders of probe aHhip on microarray, primary screen, stem cell growth factor project, biochemical, small-molecule microarray, fluorescence 635/667 (AID 1087); conditions: higher = more signal;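 note: score merges spot fluorescence at 667nm with spot signal to noise ratio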

Chain of Neurogenic locus notch homolog protein 2 (Homo sapiens) (Q04721 whole entry, looked up, canonical isoform): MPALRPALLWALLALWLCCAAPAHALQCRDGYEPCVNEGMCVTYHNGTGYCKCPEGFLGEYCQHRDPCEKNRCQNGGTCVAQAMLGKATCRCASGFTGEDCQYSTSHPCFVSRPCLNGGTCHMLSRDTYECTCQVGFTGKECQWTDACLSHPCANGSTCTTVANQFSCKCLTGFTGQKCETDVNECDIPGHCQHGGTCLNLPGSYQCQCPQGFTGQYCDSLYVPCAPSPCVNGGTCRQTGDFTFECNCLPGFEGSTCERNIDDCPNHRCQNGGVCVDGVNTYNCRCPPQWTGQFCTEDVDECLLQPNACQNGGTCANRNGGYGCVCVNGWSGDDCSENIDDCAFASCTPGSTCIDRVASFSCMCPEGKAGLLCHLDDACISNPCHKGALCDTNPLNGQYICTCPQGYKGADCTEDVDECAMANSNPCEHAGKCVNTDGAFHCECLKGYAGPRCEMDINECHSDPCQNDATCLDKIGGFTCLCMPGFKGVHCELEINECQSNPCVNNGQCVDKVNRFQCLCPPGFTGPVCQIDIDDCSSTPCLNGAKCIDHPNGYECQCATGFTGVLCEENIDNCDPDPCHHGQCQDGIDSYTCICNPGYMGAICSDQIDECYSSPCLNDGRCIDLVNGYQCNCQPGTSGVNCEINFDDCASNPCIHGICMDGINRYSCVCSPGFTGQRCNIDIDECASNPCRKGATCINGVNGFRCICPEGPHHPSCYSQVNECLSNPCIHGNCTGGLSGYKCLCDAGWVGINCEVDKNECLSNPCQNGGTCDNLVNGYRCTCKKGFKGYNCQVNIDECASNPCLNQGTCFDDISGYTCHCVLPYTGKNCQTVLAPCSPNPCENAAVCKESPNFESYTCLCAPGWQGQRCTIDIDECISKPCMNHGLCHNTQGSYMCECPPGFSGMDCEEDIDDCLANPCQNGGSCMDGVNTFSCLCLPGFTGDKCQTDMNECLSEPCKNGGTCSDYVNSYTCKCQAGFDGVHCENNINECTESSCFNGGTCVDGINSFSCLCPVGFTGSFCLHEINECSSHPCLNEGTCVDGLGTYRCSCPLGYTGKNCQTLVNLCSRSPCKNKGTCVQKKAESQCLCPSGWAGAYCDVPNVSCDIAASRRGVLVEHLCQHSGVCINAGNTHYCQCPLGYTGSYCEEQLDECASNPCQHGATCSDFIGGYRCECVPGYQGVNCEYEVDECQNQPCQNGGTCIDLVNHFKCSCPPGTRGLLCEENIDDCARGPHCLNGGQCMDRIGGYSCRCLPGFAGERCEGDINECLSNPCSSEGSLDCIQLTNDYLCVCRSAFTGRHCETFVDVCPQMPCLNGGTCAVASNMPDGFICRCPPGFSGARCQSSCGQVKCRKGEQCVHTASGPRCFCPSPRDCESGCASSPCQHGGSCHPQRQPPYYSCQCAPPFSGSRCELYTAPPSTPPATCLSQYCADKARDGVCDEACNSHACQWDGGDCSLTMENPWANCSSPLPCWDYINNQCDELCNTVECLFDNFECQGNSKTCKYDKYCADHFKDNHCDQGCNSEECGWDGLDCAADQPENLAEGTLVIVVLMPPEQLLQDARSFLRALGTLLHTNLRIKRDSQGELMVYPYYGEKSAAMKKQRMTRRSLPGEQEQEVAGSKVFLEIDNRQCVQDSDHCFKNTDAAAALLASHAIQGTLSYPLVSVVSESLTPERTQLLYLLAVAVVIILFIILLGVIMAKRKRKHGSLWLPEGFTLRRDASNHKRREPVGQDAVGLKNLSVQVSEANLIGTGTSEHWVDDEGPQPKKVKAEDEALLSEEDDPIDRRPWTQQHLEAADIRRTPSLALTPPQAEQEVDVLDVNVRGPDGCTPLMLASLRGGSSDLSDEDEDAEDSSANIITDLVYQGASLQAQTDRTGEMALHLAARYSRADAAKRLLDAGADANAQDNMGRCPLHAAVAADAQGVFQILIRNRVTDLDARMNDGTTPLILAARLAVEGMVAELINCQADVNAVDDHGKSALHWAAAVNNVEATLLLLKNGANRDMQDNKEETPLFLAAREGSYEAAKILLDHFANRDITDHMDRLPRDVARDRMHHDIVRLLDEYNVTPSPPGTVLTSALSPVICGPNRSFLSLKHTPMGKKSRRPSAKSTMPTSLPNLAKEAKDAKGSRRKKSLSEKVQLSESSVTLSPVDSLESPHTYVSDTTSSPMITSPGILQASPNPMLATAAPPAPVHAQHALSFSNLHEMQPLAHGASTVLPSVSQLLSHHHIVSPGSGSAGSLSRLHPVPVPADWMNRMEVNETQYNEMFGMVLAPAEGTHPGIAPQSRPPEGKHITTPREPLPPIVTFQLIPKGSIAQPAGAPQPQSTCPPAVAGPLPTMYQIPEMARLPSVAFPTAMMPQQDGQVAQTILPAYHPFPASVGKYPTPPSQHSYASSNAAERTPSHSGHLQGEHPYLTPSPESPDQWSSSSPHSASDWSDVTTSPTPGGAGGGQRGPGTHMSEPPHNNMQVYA
Chain of Pro-neuregulin-1, membrane-bound isoform (Homo sapiens) (Q02297 whole entry, looked up, the tested form may be a part, canonical isoform): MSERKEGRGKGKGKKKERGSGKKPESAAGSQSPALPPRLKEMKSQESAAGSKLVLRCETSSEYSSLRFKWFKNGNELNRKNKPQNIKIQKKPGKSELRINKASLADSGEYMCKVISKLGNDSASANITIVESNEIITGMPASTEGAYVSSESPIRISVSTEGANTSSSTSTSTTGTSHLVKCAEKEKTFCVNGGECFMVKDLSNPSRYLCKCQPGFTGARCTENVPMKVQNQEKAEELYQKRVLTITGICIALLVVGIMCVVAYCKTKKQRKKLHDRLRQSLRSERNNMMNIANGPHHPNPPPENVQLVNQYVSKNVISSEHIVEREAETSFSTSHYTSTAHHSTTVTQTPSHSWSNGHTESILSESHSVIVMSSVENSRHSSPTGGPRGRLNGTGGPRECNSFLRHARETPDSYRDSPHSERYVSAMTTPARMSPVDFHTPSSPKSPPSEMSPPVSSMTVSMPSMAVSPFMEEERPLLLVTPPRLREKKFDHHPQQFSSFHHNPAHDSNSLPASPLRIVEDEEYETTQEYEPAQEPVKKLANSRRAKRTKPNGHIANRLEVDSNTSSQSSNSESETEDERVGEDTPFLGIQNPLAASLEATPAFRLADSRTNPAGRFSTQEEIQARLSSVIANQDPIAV

| Structure (SMILES) | composite z-score [1] | composite z-score [2] | composite z-score [3] | composite z-score [4] | composite z-score [5] | composite z-score [6] | composite z-score [7] | z-score [8] | composite z-score [9] | composite z-score [10] |
| --- | --- | --- | --- | --- | --- | --- | --- | --- | --- | --- |
| C=CCN(CCCCC)C(=O)C(c1cccs1)N(CCOCCO)C(=O)/C=C\C(=O)O (stereo not given) | -0.192 and 0.0796 | 0.185 and -1.07 | -0.157 and -0.113 | -1.26 and -0.317 | -1.84 and -1.41 | -0.661 and -0.969 | -0.196 and -0.609 | 0.874 (inactive) and 1.45 (inactive) | -1.48 and -0.675 | -0.0922 and -0.41 |
| C=C[C@@H](OC)[C@H](O)c1ccc(O)c(F)c1 | 1.24 and 0.937 | -0.598 and -1.38 | -0.183 and -0.222 | -0.609 and -0.315 | -1.74 and -0.398 | -0.725 and -0.815 | -0.564 and -0.928 | 0.679 (inactive) and -0.707 (inactive) | -1.4 and -1.25 | -0.0708 and -0.175 |
| C=C[C@H](OC)[C@@H](O)c1ccc(OCCO)cc1 | 1.29 and 1.32 | -0.768 and -0.833 | -0.219 and -0.121 | -1.19 and -0.295 | -1.86 and -1.69 | -0.102 and -0.296 | 0.604 and 0.0642 | 0.298 (inactive) and 0.277 (inactive) | -1.29 and -0.821 | -0.405 and -0.268 |
| COC(=O)C1=C(C)N(Cc2ccccc2)C2=C3C(=O)N(C)C(=O)[C@@H]3[C@@](O)(C(=O)OC)C(=O)N2[C@@H]1c1ccccc1 | -0.0472 and -0.448 | 0.131 and 0.375 | -0.0301 and -0.0158 | 0.721 and 0.128 | 0.356 and 0.415 | -0.239 and -0.0154 | -0.322 and -0.0698 | 0.121 (inactive) and -0.811 (inactive) | 0.224 and -0.114 | 0.251 and -0.0645 |
| CCOC(=O)C[C@H]1[C@H](OC(=O)c2ccccc2-c2ccccc2)[C@@H](NC(=O)Cc2ccc(OC)cc2)c2cc(OCCCO)ccc2N1C(=O)Cc1ccc(OC)cc1 | 0.169 and 0.18 | 0.22 and 0.0916 | 0.0811 and -0.0737 | 0.473 and -0.0644 | -0.386 and -0.0483 | 0.621 and -0.428 | 0.927 and -0.835 | -0.848 (inactive) and -0.382 (inactive) | 0.492 and 0.0474 | -0.0994 and -0.199 |
| C#CCN1C(/C=C/c2ccccc2)C(=O)OC[C@H]1c1ccccc1 (stereo not given in full) | -0.256 and -0.303 | 0.184 and 0.348 | -0.0569 and -0.1 | 0.301 and 0.398 | 0.346 and -0.0877 | -0.0907 and 0.365 | 0.165 and 0.833 | -1.03 (inactive) and -0.536 (inactive) | -0.151 and 0.465 | 0.0401 and -0.276 |
| C=CCN(C(=O)C1N(CCCCCCO)C(=O)C2C(C(=O)O)C3C=CC21O3)c1ccc(OC)cc1 (stereo not given) | 0.859 and 1.23 | -0.585 and -0.754 | -0.241 and -0.18 | -2.33 and -1.4 | -2.07 and -1.8 | 1.12 and -1.47 | 0.786 and -1.16 | 0.608 (inactive) and 0.789 (inactive) | -0.718 and -0.496 | -0.126 and 0.0623 |
| Cc1ccc(S(=O)(=O)N[C@H]2COC(=O)[C@@H](Cc3ccccc3)NC(=O)[C@@H](C)COC(=O)CC=C[C@@H]2C)cc1 | -0.547 and -0.267 | 0.811 and 0.656 | -0.177 and -0.145 | 0.0514 and 0.209 | -0.311 and 0.0627 | -0.355 and -0.215 | -0.721 and 0.219 | 1.23 (inactive) and 1.04 (inactive) | -0.169 and -0.0364 | -0.429 and -0.0994 |
| COC(=O)C1=C(C)N(Cc2ccccc2)[C@]23O[C@](C(=O)OC)(C(=O)N2[C@@H]1c1ccccc1)[C@@H](c1ccccc1)[C@@H]3C(=O)c1ccccc1 | -0.139 and -0.413 | 0.458 and -0.235 | -0.0716 and -0.0931 | 0.236 and 0.391 | 0.789 and 0.499 | 0.489 and -0.621 | 0.428 and 0.602 | -0.0163 (inactive) and 0.21 (inactive) | 0.398 and 0.155 | -0.132 and -0.226 |
| C=CC[C@@H](O)c1ccc(O)c(F)c1 | 1.77 and 0.459 | 0.897 and -0.727 | -0.0695 and -0.194 | -0.03 and -1.69 | -1.42 and -2.14 | -0.627 and -0.0657 | 0.684 and 0.704 | 0.572 (inactive) and -1.4 (inactive) | -0.922 and -0.799 | -0.132 and 0.0392 |
| C=CCN(Cc1ccccc1)C(=O)C1N(CCOCCO)C(=O)C2C(C(=O)O)C3C=CC21O3 (stereo not given) | 1.75 and 1.34 | -1.1 and -1.84 | -0.309 and -0.27 | -2.7 and -1.09 | -2.27 and -1.42 | 1.27 and 0.866 | 0.731 and 0.433 | -0.91 (inactive) and -0.244 (inactive) | -1.06 and -1.03 | -0.423 and -0.362 |
| CC(=O)OC[C@H]1O[C@H](C#CC(C)(C)C)C=C[C@@H]1OC(C)=O | -0.358 | -0.159 | -0.126 | 0.039 | 1.01 | 1.38 | 1.25 | -0.259 (inactive) | 0.454 | 0.164 |
| CC(C)=NOCc1ccc(-c2cn([C@@H]3COC[C@H]3O)nn2)cc1 | -0.401 | 0.032 | -0.0268 | 0.543 | 0.31 | -0.766 | 0.718 | 0.0937 (inactive) | 0.169 | 0.0722 |
| C=CCN(C(=O)C1N(CCCCCCO)C(=O)C2C(C(=O)O)C3C=CC21O3)C(C)(C)C (stereo not given) | 0.619 and 0.997 | -1.01 and -1.12 | -0.159 and -0.313 | -1.58 and -1.55 | -1.01 and -1.71 | 1.07 and -0.354 | -0.192 and 0.886 | 3.01 (inactive) and 0.174 (inactive) | -0.492 and -1.5 | -0.169 and 0.0373 |
